Data published in PubChem BioAssay (EPA / NIEHS).
Inconclusive results are not listed. Calls of active or inactive are those of the source. Rule for the calls, unless noted: active = hit-call score of the fitted dose curve at least 0.9, where 1 is the maximum; inconclusive = response in the unintended direction; inactive = score below 0.9.

Assays:
[1] = TOX21_p53_BLA_p2_viability: Viability Assessment in the Tox21 HCT-116 p53 Agonism Beta-lactamase Assay, Phase 2 (AID 2283591);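 note: actives lower the ATP signal meaning cytotoxicity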
Outline: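 HCT116 p53-bla cells, 4000/well, dosed after 5 h plating (217-fold dilution of DMSO stocks) and incubated 16 h at 37C. Viability taken as cellular ATP by CellTiter-Glo luminescence after 30 min RT; signal loss marks cytotoxicity.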

[2] = molecular target: Cellular tumor antigen p53 (Homo sapiens) (UniProt P04637); assay: TOX21_p53_BLA_p2_ratio: Tox21 HCT-116 p53 Agonism Beta-lactamase Assay, Ratio, Phase 2 (AID 2283592)
Outline: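 An inducible beta-lactamase reporter in HCT116 cells signals p53 pathway activation. After 16 h chemical exposure at 37C, cells load CCF4-AM substrate for 2 h at room temperature; activity is the cleaved/uncleaved emission ratio relative to DMSO.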

[3] = TOX21_p53_BLA_p3_viability: Viability Assessment in the Tox21 HCT-116 p53 Agonism Beta-lactamase Assay, Phase 3 (AID 2283593);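 note: cells exposed to compound for 16 h before reading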
Outline: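 HCT116 cells, 4000/well, dosed 5 h after plating by pin transfer (217-fold dilution from DMSO stock) and incubated 16 h at 37C, 5% CO2. Viability read as ATP luminescence with CellTiter-Glo after 30 min at room temperature.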

[4] = molecular target: Cellular tumor antigen p53 (Homo sapiens) (UniProt P04637); assay: TOX21_p53_BLA_p5_ratio: Tox21 HCT-116 p53 Agonism Beta-lactamase Assay, Ratio, Phase 5 (AID 2283599)
Outline: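 HCT-116 p53-bla cells (4000/well) plated 5 h, dosed with compound (217-fold DMSO dilution) for 16 h at 37 C; CCF4-AM substrate 2 h at room temperature. Activity is the 460/530 nm emission ratio (405 nm excitation), fitted in gain-of-signal direction versus DMSO.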

[5] = molecular target: Cellular tumor antigen p53 (Homo sapiens) (UniProt P04637); assay: TOX21_p53_BLA_p4_ratio: Tox21 HCT-116 p53 Agonism Beta-lactamase Assay, Ratio, Phase 4 (AID 2283601)
Outline: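 HCT-116 p53 beta-lactamase reporter cells (4000/well) preincubated 5 h, then compound (217-fold dilution of DMSO stock) for 16 h at 37C. CCF4-AM substrate added 2 h at room temperature; 460/530 nm emission ratio fitted upward versus DMSO.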

[6] = TOX21_p53_BLA_p5_viability: Viability Assessment in the Tox21 HCT-116 p53 Agonism Beta-lactamase Assay, Phase 5 (AID 2283600)
Outline: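 Counter-readout for cytotoxicity: ATP-dependent luminescence from CellTiter-Glo, read in the beta-lactamase wells after 30 min at RT, following a 16 h compound exposure at 37C.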

[7] = CCTE_Harrill_HTTr_Viability_MCF7: CCTE's 6-hour Cell Viability Assessment for the High-Throughput Transcriptomics (HTTr) Platform, in MCF-7 cells cultured in DMEM + 10% fetal bovine serum, Harrill Lab (AID 2284010; active = hit-call score of the fitted dose curve at least 0.9, where 1 is the maximum; inactive = score below 0.9)
Outline: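 Membrane integrity was scored by high-content imaging of propidium iodide dye exclusion after a 6 h exposure across an eight-point dilution series. Data were fitted bidirectionally relative to DMSO as negative control and baseline.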

[8] = CCTE_Harrill_HTTr_Apoptosis_MCF7: CCTE's 6-hour Apoptosis Assessment for the High-Throughput Transcriptomics (HTTr) Platform, in MCF-7 cells cultured in DMEM + 10% fetal bovine serum, Harrill Lab (AID 2284011; active = hit-call score of the fitted dose curve at least 0.9, where 1 is the maximum; inactive = score below 0.9)
Outline: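 Cells are dosed with test chemicals at eight concentrations and imaged 6 hours later for caspase-3/7 activity using a green fluorogenic detection reagent. Activity is fitted in both directions against DMSO controls.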

[9] = molecular target: Cellular tumor antigen p53 (Homo sapiens) (UniProt P04637); assay: TOX21_p53_BLA_p3_ratio: Tox21 HCT-116 p53 Agonism Beta-lactamase Assay, Ratio, Phase 3 (AID 2283596)
Outline: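 HCT116 p53-bla cells (4000/well) given compound in DMSO (217-fold dilution) after 5 h, incubated 16 h at 37C. CCF4-AM substrate 2 h at room temperature; 460/530 nm emission ratio, gain fitted against DMSO.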

[10] = TOX21_p53_BLA_p4_viability: Viability Assessment in the Tox21 HCT-116 p53 Agonism Beta-lactamase Assay, Phase 4 (AID 2283597);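 note: hits lower the luminescence signal meaning cytotoxicity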
Outline: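 Compound exposure of HCT116 cells lasts 16 h at 37C, 5% CO2, with DMSO stocks diluted 217-fold. Cellular ATP is then quantified by CellTiter-Glo luminescence after 30 min at room temperature.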

Measured: outcome

Chain of Cellular tumor antigen p53 (Homo sapiens) (P04637 whole entry, looked up): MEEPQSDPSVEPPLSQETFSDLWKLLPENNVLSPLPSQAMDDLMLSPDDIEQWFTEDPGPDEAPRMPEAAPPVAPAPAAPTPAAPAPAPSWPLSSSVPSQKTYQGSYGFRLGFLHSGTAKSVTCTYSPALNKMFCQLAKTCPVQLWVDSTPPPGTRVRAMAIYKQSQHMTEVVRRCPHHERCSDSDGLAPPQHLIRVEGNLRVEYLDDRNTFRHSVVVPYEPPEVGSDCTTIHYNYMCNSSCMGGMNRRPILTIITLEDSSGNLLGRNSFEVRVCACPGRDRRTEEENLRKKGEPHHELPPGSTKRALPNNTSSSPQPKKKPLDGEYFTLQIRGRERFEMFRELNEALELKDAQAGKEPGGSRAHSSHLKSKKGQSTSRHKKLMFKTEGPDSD

C=CC1=C(C(=O)O)N2C(=O)[C@@H](NC(=O)C(=NOCC(=O)O)c3csc(N)n3)[C@H]2SC1
inactive: [1] | [2] | [3] | [4] | [5]

N[C@H]1C(O)O[C@H](CO)[C@@H](O)[C@@H]1O (stereo partly drawn)
inactive: [1] | [2] | [3] | [4] | [6] | [5]

CCCCCCCCCCCCCCCCCCOP(=O)([O-])OC1CC[N+](C)(C)CC1
inactive: [1] | [2] | [3] | [4] | [5]

COc1ccccc1OCC(O)COC(N)=O (stereo not drawn)
inactive: [1] | [2] | [3] | [4] | [6] | [7] | [8]

NC(=O)c1ccccc1N
inactive: [1] | [2] | [3] | [6]

O=C(OC(=O)c1ccccc1)c1ccccc1
inactive: [1] | [2] | [3] | [6] | [5]

CC(C)CCC[C@@H](C)[C@H]1CC[C@H]2[C@@H]3CC=C4C[C@@H](O)CC[C@]4(C)[C@H]3CC[C@]12C
inactive: [1] | [2] | [3] | [4] | [5]

Cn1c(=O)c2[nH]c(Br)nc2n(C)c1=O
inactive: [1] | [2] | [3] | [4] | [6] | [5]

C/C(=N\O)c1ccc(OCC(=O)N2CCCCC2)cc1
inactive: [1] | [2] | [3] | [6]

COc1ccccc1N1CCN(CCCCNC(=O)c2ccc(-c3ccc(C(C)=O)cc3)cc2)CC1
inactive: [1] | [2] | [3] | [6] | [5]

CC1(C)CCC(NC(=O)[C@@H](N)CCC(=O)O)CC1
inactive: [1] | [2] | [3] | [4] | [5]

CCCCCCCCCCCCOC(=O)c1ccc(O)cc1
inactive: [1] | [2] | [3] | [4] | [6] | [5]

O=C1c2ccccc2C(=O)C1c1ccc(Br)cc1
inactive: [1] | [2] | [3] | [6] | [5]

O=C(NCCNCC(O)COc1ccc(O)cc1)N1CCOCC1 (stereo not drawn)
inactive: [1] | [2] | [3] | [4] | [6] | [5]

CCC(N)(CO)CO
inactive: [1] | [2] | [3] | [6] | [5]

C[Si](C)(C)C
inactive: [1] | [2] | [3] | [4] | [5]

Cl[Si](Cl)(c1ccccc1)c1ccccc1
inactive: [1] | [2] | [3] | [6]

COc1cc(-c2ccc(=O)[nH]n2)ccc1OC(F)F
inactive: [1] | [2] | [3] | [6] | [5]

C1C[C@@H]2[C@H]3CC[C@H](C3)[C@@H]2C1
inactive: [1] | [2] | [3] | [6] | [5]

CCOC(=O)c1ncn2c1CN(C)C(=O)c1cc(F)ccc1-2
inactive: [1] | [2] | [3] | [6]

COc1ccc(C2C(=O)c3ccccc3C2=O)cc1
inactive: [1] | [2] | [3] | [6] | [5]

CCN(CC)Cc1cc(Nc2ccnc3cc(Cl)ccc23)ccc1O
inactive: [1] | [2] | [3] | [6] | [5]

CN1C(=O)CC(C)(c2ccccc2)C1=O (stereo not drawn)
inactive: [1] | [2] | [3] | [4] | [5]

CC1(C)C(O)C(C)(C)C1O (stereo not drawn)
inactive: [1] | [2] | [3] | [4] | [6] | [5]

CC(=O)Oc1cccc(O)c1
inactive: [1] | [2] | [9] | [10] | [4] | [6]

CCC(=O)OC/C=C/c1ccccc1
inactive: [1] | [2] | [9] | [10] | [4]

O=C(O)[C@@H]1C[C@H](CP(=O)(O)O)CCN1
inactive: [1] | [2] | [9] | [10] | [4]

O=Cc1ccc(Cl)c(Cl)c1
inactive: [1] | [2] | [9] | [10]

NS(=O)(=O)c1cc2c(cc1Cl)NC(C1CC3C=CC1C3)NS2(=O)=O (stereo not drawn)
inactive: [1] | [2] | [9] | [10] | [4] | [6]

CC(=O)O[C@H]1C[C@@]2(C)[C@@H](C[C@@H](O)[C@H]3[C@@]4(C)CC[C@@H](O)[C@@H](C)[C@@H]4CC[C@@]32C)/C1=C(\CCC=C(C)C)C(=O)O
inactive: [1] | [2] | [9] | [10] | [4] | [6]

CC(=O)OCC(=O)[C@@]1(O)[C@H](OC(C)=O)C[C@H]2[C@@H]3CCC4=CC(=O)C=C[C@]4(C)[C@@]3(F)[C@@H](O)C[C@@]21C
inactive: [1] | [2] | [9] | [10]

CN(C)c1ccc(/C=C/c2ccc([N+](=O)[O-])cc2)cc1
inactive: [1] | [2] | [9] | [10]
